The list is not random: actives were taken first. Their share in the collection is about 7.4%.
Rab9 prom act – qHTS Assay for Rab9 Promoter Activators; Potency, µM (series often up to 9.22 µM), for inactives: at the top dose activation, negative = inhibition, hits mostly activators; actives 2.8% (n = 320,000); Huh7 Rab9 promoter-luciferase reporter, luminescence, 24 h; further: % of control where 0% means no effect; nearly all actives have a fitted effect of over 60% in size
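Stable Rab9-luc Huh7, 1500 cells/well, 2 h settle; cmpd in DMSO, 24 h, 37 °C/5% CO2; luciferase reagent 10 min RT; luminescence.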
SMN2 splice up – qHTS Assay for Enhancers of SMN2 Splice Variant Expression. AID 1458, 2008. HEK293 SMN2-luciferase splicing reporter, luminescence, 30-36 h. Potency, µM (titrated, usually from 46.1 µM), for inactives: top-dose activity change, positive = activation, usual class: activators. actives 2.8% (n = 210,000); further: % of control where 0% means no effect; nearly all actives have a fitted effect of over 55% in size
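qHTS luciferase splicing reporter: luminescence rises when SMN2 exon 7 is included in transfected HEK293 cells. Compound exposure lasted 30-36 h at 37C, with 4.5 mM final sodium butyrate as control, followed by a ONE-Glo read.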
ELG1 genotoxic – qHTS screen for small molecules that induce genotoxicity in human embryonic kidney (HEK293T) cells expressing luciferase-tagged ELG1 | HEK293T ELG1-luciferase reporter, luminescence, 16 h | Potency, µM (highest dose often 46 µM), without a hit: top-dose activity change, positive = activation, actives largely listed as activators | actives 1.3% (n = 330,000) | AID 504466, 2011; further: % of control where 0% means no effect; nearly all actives have a fitted effect of over 60% in size
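After overnight (16 hr) compound treatment at 37 °C, ELG1-luciferase HEK293T cells were lysed with ONE-Glo; luminescence quantified 30 min later at room temperature.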
NPC1 promoter act – qHTS Assay for NPC1 Promoter Activators; Huh7 NPC1 promoter luciferase reporter, 24 h; actives 2.4% (n = 320,000); Potency, µM (top dose mostly 9.22 µM), for inactives: top-dose activation, most hits filed as activators; further: % of control where 0% means no effect; nearly all actives have a fitted effect of over 60% in size
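Stable NPC1-promoter luciferase Huh7 line; cpd (DMSO) 24 h, 37 °C, 5% CO2; Amplite luciferase reagent 10 min RT; luminescence readout. qHTS format.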
FLuc counter – qHTS profiling assay for firefly luciferase inhibitor/activator using purifed enzyme and Km concentrations of substrates (counterscreen for miR-21 project); Potency, µM (series often up to 57.5 µM), inactives show at the highest dose activity change, negative = inhibition, most hits filed as inhibitors; AID 588342, 2011; purified FLuc, Km substrates, luminescence inhibition; actives 6.9% (n = 360,000); Luciferin 4-monooxygenase (Photinus pyralis), P08659;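 further: plate controls were vehicle for no effect and reference inhibitor for full effect; nearly all actives have a fitted effect of over 55% in size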
Target sequence (P08659 whole entry, looked up): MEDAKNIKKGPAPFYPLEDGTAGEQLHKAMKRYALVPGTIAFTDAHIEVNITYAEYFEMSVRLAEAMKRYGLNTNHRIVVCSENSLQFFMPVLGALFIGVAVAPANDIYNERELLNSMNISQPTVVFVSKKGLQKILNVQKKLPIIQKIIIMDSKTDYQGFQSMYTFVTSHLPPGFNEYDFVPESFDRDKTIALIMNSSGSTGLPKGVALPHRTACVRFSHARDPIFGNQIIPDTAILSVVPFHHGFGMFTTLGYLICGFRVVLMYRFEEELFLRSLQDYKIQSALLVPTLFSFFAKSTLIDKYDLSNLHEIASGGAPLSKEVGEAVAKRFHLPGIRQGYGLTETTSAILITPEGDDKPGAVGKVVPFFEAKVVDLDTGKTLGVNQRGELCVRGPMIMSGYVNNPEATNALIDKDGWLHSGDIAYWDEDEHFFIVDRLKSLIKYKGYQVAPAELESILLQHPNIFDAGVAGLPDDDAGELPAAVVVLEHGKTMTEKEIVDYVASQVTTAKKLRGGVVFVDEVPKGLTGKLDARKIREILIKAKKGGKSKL
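Purified P. pyralis luciferase (10nM final) with 10uM D-luciferin and 10uM ATP (Km levels) in 50mM Tris acetate pH 7.5, 10mM Mg acetate, 0.01% Tween-20, 0.05% BSA; qHTS 6-point titration, ~60 µM downward; luminescence read.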
Starred values were filed as active, the others as inactive; u = inconclusive; x = no result shown; [ ] = another dose, or the depositor's remark. The call rests on the fitted dose curve; in most records, active means well fitted curve in the direction sought with a large enough effect; inconclusive means small, poorly fitted or top-dose-only effect, or another doubt; inactive means no such curve, though single readings can be large; an effect the other way counts as inactive or inconclusive. Potency means the concentration at half of the fitted maximal effect.

SMILES	Rab9 prom act	SMN2 splice up	ELG1 genotoxic	NPC1 promoter act	FLuc counter
O=C(O)c1c(NC(=O)N2CCOCC2)sc2c1CCCC2	-7.1%	x	0.7%	1.1%	u
COc1ccc(CCNC(=O)c2oc3ccccc3c2C)cc1	-4.2%	x	0.1%	-2.7%	19µM*
O=C(OCc1ccc(COC(=O)c2ccccn2)cc1)c1ccccn1	-4.7%	0.2%	1.3%	-1.6%	3.6%[2.3 µM]
CCOc1ccc(C(=O)Nc2ccc(Cl)c(-c3nc4cc(C)cc(C)c4o3)c2)cc1	x	-0.7%	x	x	-10.2%
COc1ccc(S(=O)(=O)Nc2cccc3c2O[C@H](CN(C)S(=O)(=O)c2cccs2)[C@@H](C)CN([C@H](C)CO)C3=O)cc1	x	x	1.4%	x	x
COc1ccc2[nH]c(-c3ccc(C)cc3)cc(=O)c2c1	2.51µM*	1.26µM*	2.91µM*	u	1.51µM*
CCc1ccc2c(c1)C(=O)c1ccccc1C2=O	u	15.8µM*	u	u	6.01µM*
CCOC(=O)[C@H]1[C@H]2COc3ccc(C)cc3[C@@H]2N2C(=O)CN(CC3CCCO3)C(=O)[C@@]12C (stereo not given in full)	0.5%	x	3.1%	1.0%	-1.6%
OCCNCCCCOc1ccc(OCc2ccccc2)cc1	3.55µM*	15.8µM*	u	u	10.7µM*
COc1ccc(S(=O)(=O)N2CCN(Cc3ccco3)CC2)cc1	-0.8%	x	0.1%	-4.4%	-0.5%
CCOC(=O)C1=C(COC(=O)[C@@H](NC(=O)c2cccc(C)c2)C(C)C)NC(=O)NC1C (stereo not given in full)	x	x	1.1%	x	x
COc1cccc(CNC(=O)COC(=O)C2CCN(c3ccc(C(F)(F)F)cn3)CC2)c1	2.2%	x	2.5%	0.1%	5.6%
COc1ccc2c(c1OC)C(=O)N(c1cccc(C)c1)C2	1.41µM*	14.1µM*	2.06µM*	1.41µM*	1.51µM*
COCCNC(=O)CN1C(=O)COc2ccc(S(=O)(=O)N3CCCC3)cc21	x	0.2%	x	x	-4.3%
CCC1CCc2c(sc(NC(=O)c3ccco3)c2C(N)=O)C1 (stereo not given)	2.82µM*	17.8µM*	u	u	1.35µM*
Cc1ccc(NS(=O)(=O)c2cccc(C(=O)NCC(c3ccco3)N3CCCCC3)c2)cc1 (stereo not given)	-7.0%	x	-2.8%	0.3%	1.1%
Cc1ccc(NC(=O)Cn2sc3nc(C)cc(C)c3c2=O)c(Cl)c1	-3.9%	x	0.8%	2.9%	10.7µM*
COc1ccc([C@H]2CC(=O)C=C(c3cccc(OCc4ccccc4)c3)C2)cc1	-1.0%	x	-2.9%	-0.3%	1.0%
COC(=O)C(c1ccccc1)N(Cc1cccc(CN(C(C(=O)OC)c2ccccc2)S(C)(=O)=O)c1)S(C)(=O)=O (stereo not given)	7.0%	x	-6.2%	-2.4%	0.1%
O=C(c1cc2ccc3cccnc3c2[nH]1)N1CCCCC1	x	x	x	x	1.2µM*
O=C(/C=C/c1ccco1)NC(=S)Nc1cccc(C(=O)O)c1	2.82µM*	x	u	3.98µM*	10.7µM*
O=C(Nc1nc2cc3c(cc2s1)OCO3)C1CC1	27.5%	x	9.0%	u	u
CCOC(=O)c1c(C)[nH]c(C)c1S(=O)(=O)N1CCC(C(=O)N2CCN(c3cccc(C)c3)C(C)C2)CC1 (stereo not given)	x	x	x	x	-3.5%
COc1cccc(N2CCN(c3cnc4ccccc4n3)CC2)c1	1.58µM*	14.3%	7.9%	u	23.9µM*
Cc1ccc2nc(C)c(C(=O)N/N=C/c3ccccc3[N+](=O)[O-])cc2c1	11.0%	4.8%	7.8%	5.1%	6.75µM*
SMILES	Rab9 prom act	SMN2 splice up	ELG1 genotoxic	NPC1 promoter act	FLuc counter
CCC(=O)Nc1cccc(NC(=O)COc2ccc(OC)cc2)c1	-1.4%	15.0%	u	-2.0%	15.1µM*
O=C(CN1CCN(c2ccccn2)CC1)Nc1cccc(S(=O)(=O)N2CCCC2)c1	1.1%	-40.4%	-7.1%	-3.1%	-2.6%
Cc1ccc(OCC(=O)N/N=C\c2cccn2C)c([N+](=O)[O-])c1	14.9%	x	10.5%	5.5%	10.7µM*
O=C(O)c1ccccc1Nc1ccc([N+](=O)[O-])cc1	u	7.08µM*	-1.8%	19.5%	u
O=C(Nc1ccccc1)Nc1ccccc1C(=O)NCc1ccccc1	15.2%	1.3%	1.1%	4.7%	21.3µM*
CNC(=O)C1(C)C=CCN1C(=O)OC (stereo not given)	x	5.4%	x	x	x
COc1ccc(/C=C/C(=O)NC2CC3CCC2C3)cc1 (stereo not given)	19.1%	x	u	11.7%	16.9µM*
O=C(/C(=C(\O)c1ccccc1)c1nc2ccccc2[nH]1)c1ccccc1	18.8%	x	-9.2%	-4.9%	0.5%
CC(C)NC(=O)c1ccc(NC(=O)N2CCCCc3ccccc32)cc1	x	x	x	x	-3.7%
COC(=O)c1sccc1NC(=O)Nc1cc(C)ccc1C	-0.6%	-0.2%	-0.3%	2.9%	-2.3%
COC(=O)c1cccc(C(=O)Nc2ccc(C)cc2Br)n1	-17.5%	u	10.9%	6.1%	10.7µM*
O=C(NCc1ccc(F)cc1)C1CCCCN1S(=O)(=O)c1ccc(F)cc1 (stereo not given)	x	x	x	x	2.2%
CC(C)COc1ccc(C(=O)Nc2ccccc2[N+](=O)[O-])cc1	u	15.8µM*	u	u	u
Fc1ccc(C(CCCn2nnc(-c3cccnc3)n2)c2ccc(F)cc2)cc1	4.7%	x	-10.3%	-0.3%	-0.8%
CN=C1S/C(=C\c2cc(C)n(-c3ccccc3F)c2C)C(=O)N1C	1.58µM*	-46.4%	u	u	0.338µM*
CC(Cl)c1cc(-c2ncc(C(F)(F)F)cc2Cl)no1 (stereo not given)	1.7%	6.8%	7.1%	-1.9%	u
O=C(NC1CCCCC1)C(=S)NCCc1ccccc1	13.9%	u	8.0%	9.6%	u
Cc1ccc(-n2c(C)cc(C3=NNC(=NC4CC4)SC3)c2C)cc1C	0.562µM*	u	u	1.58µM*	1.35µM*
CCN(CC)c1ccc(/C=N/NC(=O)C2CC2)cc1	u	x	u	16.0%	15.1µM*
Cc1ccc(NC(=O)c2oc3ccccc3c2NC(=O)C2CCCCC2)cc1	x	x	x	x	-0.3%
O=C(O)COc1ccccc1/C=N/NC(=O)CNC(=O)c1ccc(F)cc1	-2.1%	x	-0.4%	8.2%	-1.6%
COc1ccc(C(=O)Nc2ccc(NC(=O)c3ccccc3)cc2)cc1S(=O)(=O)N1CCOCC1	2.0%	x	2.6%	-1.7%	-0.2%
O=C(Cc1ccccc1)NNC(=O)Nc1ccccc1	1.9%	x	-1.7%	-2.2%	16.9µM*
CCc1ccc(-c2nn[nH]n2)cc1	19.5%	5.5%	9.4%	1.7%	13.5µM*
